# Test results as given in PubChem BioAssay (Tox21).
# Records with an inconclusive call do not appear. Entries that show only a call come without a potency. Calls of active or inactive are those of the source. Calls come from the whole dose curve; as a rule, active = well fitted cell-killing curve with a large enough effect in the repeat runs; inconclusive = weak or mixed curves, or effect the other way; inactive = flat fitted curve, though single readings scatter.
# Experiment: qHTS RealTime-Glo MT Cell Viability Assay in HepG2 cells - 0 hour (AID 1224889); note: nearly all actives have a fitted effect of over 50% in size
# Settings: RealTime-Glo luminescence; series mostly up to 76.8 µM
# Excerpt: U.S. Tox21 Program National Center for Advancing Translational Sciences [NCATS] NIH Chemical Genomics Center [NCGC] U.S. Environmental Protection Agency [EPA] National Institutes of Environmental Health Sciences [NIEHS] National Toxicology Program [NTP] U.S. Food and Drug Administration [FDA] Tox21 Assay Overview: Measure of cell viability is critical in the cell-base assay. Analysis of cell viability is necessary for the characterization of cell responses to cytotoxic drugs and environmental stress. A RealTime-Glo MT Cell Viability Assay to monitor cell viability in real time of continues cell culture during 40 hours of compound treatment was used to screen Tox21 10K library compounds in HepG2 cells. The RealTime-Glo MT Cell Viability Assay is a nonlytic, homogeneous, bioluminescent method to measure cell viability in real time using a simple, plate-based method. The assay involves adding NanoLuc luciferase and a cell-permeant prosubstrate to cells in culture. Viable cells reduce the proprietary prosubstrate to generate a substrate for NanoLuc luciferase. This substrate diffuses from cells into the surrounding culture medium, where it is rapidly used by the NanoLuc Enzyme to produce a luminescent signal. The signal correlates with the number of viable cells, making the assay well suited for cytotoxicity studies.
# Tox21 Assay Protocol Summary: The mixture of HepG2 cell suspension and reagents were dispensed at 600cells/6 ul/well in 1536-well tissue culture treated black solid bottom plates using a Multidrop dispenser. After the assay plates were incubated at a 37 C/5% CO2 incubator for 5 hours, 23 nL of compounds dissolved in DMSO, positive and negative controls was transferred to the assay plate by a pintool work station. The plates were incubated at 37 C for 40 hours. The luminescence intensity were measured at 0h, 8h, 16h, 24h, 32h and 40h time points using ViewLux plate reader during compound treatment.
Structure (SMILES),"activity change, negative = cytotoxicity",Potency
CCCCCCCCCCCCCCCCI,-19.8% [at 15.8 µM] (inactive),
CN[C@@H]1[C@H](O)[C@H](NC)[C@H]2O[C@@]3(O)C(=O)C[C@@H](C)O[C@H]3O[C@@H]2[C@H]1O,,inactive
CCOC(=O)CC#N,,inactive
Cc1cc(O)c2c(c1)C(=O)c1cccc(O)c1C2=O,,inactive
CNCc1ccccc1,,inactive
CCC(C)(C)C1CCC(=O)CC1,,inactive
CCOC(=O)CCCCCCCCC(=O)OCC,,inactive
CC(C)COC(=O)CCCCC(=O)OCC(C)C,,inactive
Nc1ccc(S(=O)(=O)Nc2ccccn2)cc1,,inactive
O=C(COCCOCCOCC(=O)Nc1c(I)cc(I)c(C(=O)O)c1I)Nc1c(I)cc(I)c(C(=O)O)c1I,,inactive
COC(=O)CCC(=O)O,,inactive
CC(C)(C)NCCO,,inactive
Cc1ccc2c(c1)c1c3n2CCNC3CCC1 (stereo not given),,inactive
F[Si-2](F)(F)(F)(F)F,,inactive
C=CCOC(=O)c1ccc(C(=O)OCC=C)c(C(=O)OCC=C)c1,,inactive
CC(=O)/C=C/c1ccco1,,inactive
C=CCOCC(O)CCl (stereo not given),,inactive
CCC1COC(=O)O1 (stereo not given),,inactive
OCCCCCCCl,,inactive
Cc1ccc(S(=O)(=O)NC(=O)NC2CCCCCCC2)cc1,,inactive

Structure (SMILES),"activity change, negative = cytotoxicity",Potency
NC(=O)C1(N2CCCCC2)CCN(CCCC(=O)c2ccc(F)cc2)CC1,,inactive
C=CCOc1c(Br)cc(Br)cc1Br,,inactive
O=C(c1ccc2c(c1)C(=O)OC2=O)c1ccc2c(c1)C(=O)OC2=O,,inactive
CCC1Nc2cc(Cl)c(S(N)(=O)=O)cc2S(=O)(=O)N1 (stereo not given),,inactive
Cc1oc(=O)oc1CN1CCN(c2cc3c(cc2F)c(=O)c(C(=O)O)c2n3C(C)S2)CC1 (stereo not given),,inactive
O=C(O)CCNC(=O)c1ccccc1,,inactive
NS(=O)(=O)c1ccccc1OC(F)(F)F,,inactive
COc1cccc2sc(N)nc12,,inactive
CCOC(=O)C(=O)c1csc(NC=O)n1,,inactive
O=S1(=O)CCCC1,,inactive
C=COCCOCCOC=C,,inactive
CCCC(C)CC (stereo not given),,inactive
CCCCCCCCCCCCC1CO1 (stereo not given),,inactive
CCCCC(CC)COC(=O)c1ccccc1 (stereo not given),,inactive
OC[C@@H](O)[C@H](O)[C@@H](O)[C@@H](O)CO,,inactive
Nc1ccc(S(=O)(=O)NC(=O)c2ccccc2)cc1,,inactive
CO[Si](CCCS)(OC)OC,,inactive
COc1cc2c3cc1Oc1cc(ccc1O)C[C@@H]1c4c(cc(OC)c(O)c4Oc4ccc(cc4)C[C@@H]3N(C)CC2)CC[N+]1(C)C,,inactive
CC(C)c1ccccc1O,,inactive
NS(=O)(=O)c1cc2c(cc1Cl)NC(C(Cl)Cl)NS2(=O)=O (stereo not given),,inactive
